For 32 compounds, inhibition results are on record in ChEMBL document CHEMBL3433997, “St. Jude Leishmania screening dataset” (2016).

What all share (format): functional
Test [1] concerns the target Solute carrier family 2, facilitated glucose transporter member 1 (Homo sapiens) (UniProt P11166). The experiment in a line: ST_JUDE_LEISH: Cytotoxicity at 2uM final concentration against transgenic Leishmania Mexicana promastigotes LmGLUT1 that are glucose transport deficient and complemented with the human glucose transporter GLUT1. Activity is measured by DNA content using SYBR green in vitro.

The target of test [2] is Hexose transporter 1 (Plasmodium falciparum) (UniProt O97467). Description: ST_JUDE_LEISH: Cytotoxicity at 2uM final concentration against transgenic Leishmania Mexicana promastigotes LmPfHT that are glucose transport deficient and complemented with the Plasmodium falciparum hexose transporter. Activity is measured by DNA content using SYBR green in vitro.
The target of test [3] is Glucose transporter (Leishmania mexicana) (UniProt O61059). Description: ST_JUDE_LEISH: Cytotoxicity at 2uM final concentration against transgenic Leishmania Mexicana promastigotes LmGT2 that are glucose transport deficient and complemented with the L. Mexicana glucose transporter 2. Activity is measured by DNA content using SYBR green in vitro.

Sequence of Solute carrier family 2, facilitated glucose transporter member 1 (Homo sapiens) (P11166 whole entry): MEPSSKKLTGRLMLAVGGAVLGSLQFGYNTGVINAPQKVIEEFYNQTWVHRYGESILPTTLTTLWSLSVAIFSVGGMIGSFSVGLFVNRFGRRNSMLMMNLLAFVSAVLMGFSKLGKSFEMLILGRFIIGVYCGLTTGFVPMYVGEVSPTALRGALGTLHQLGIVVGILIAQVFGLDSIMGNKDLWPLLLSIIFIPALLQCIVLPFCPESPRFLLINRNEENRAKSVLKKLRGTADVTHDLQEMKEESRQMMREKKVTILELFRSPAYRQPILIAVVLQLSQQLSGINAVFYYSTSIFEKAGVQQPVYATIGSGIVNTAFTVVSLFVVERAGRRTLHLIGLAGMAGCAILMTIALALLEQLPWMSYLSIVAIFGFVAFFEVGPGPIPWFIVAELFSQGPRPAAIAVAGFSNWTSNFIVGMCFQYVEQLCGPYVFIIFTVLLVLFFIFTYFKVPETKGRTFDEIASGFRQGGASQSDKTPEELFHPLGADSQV

Broadly, the inhibition is the change of the read-out against control, counted positive when it falls. In the case of `Cc1ccnc(NC(c2cccc(OCc3ccccc3)c2)c2ccc3cccnc3c2O)c1` (stereo unspecified), the inhibition in test [1] was 0.07%; in test [2], 1.21%; in test [3], -1.47%.
In the case of `COCC(=O)N(Cc1ccccc1-c1cccc(CNCc2ccc3c(c2)OCO3)c1)C1CCN(Cc2ccccc2)CC1`, the inhibition stood at 0.4% in test [1], 1.22% in test [2] and 1.77% in test [3].
As for `O=C(/C=C/c1ccc(Cl)c(Cl)c1)NCCCCCN1CCC(C(=O)Nc2ccc(Cl)c(Cl)c2)CC1`, the inhibition in test [1] was 3%; in test [2], 2.54%; in test [3], 2.34%.
As for `O=C(NC1CCN(CC2(c3ccc(Cl)cc3)CCCCC2)CC1)c1cc[nH]n1`, the values for the inhibition in test [1], in test [2] and in test [3] were 3.86%, 2.9% and 3.61%, respectively.
On the same counts, the results for `CCc1sc(-c2ccc(C(C)(C)C)cc2)nc1C(=O)NCCCN1CCCC1=O` are -1.44%, -2.22% and -4.69%.
On the same counts, the results for `Cc1cc(=NN=Cc2ccc(Cl)cc2)c2ccccc2[nH]1` are 4.28%, 6.86% and 3.97%.
For `COc1cc2c(cc1C=CC(=O)N1CCN(Cc3nc(O)c4c(C)c(C)sc4n3)CC1)OC(C)C2` (stereo unspecified), in that order: 1.98%, 3.73% and 2.08%.
`O=C(NCCCCN1CCC(c2c[nH]c3ccc(-c4ccccc4)cc23)CC1)c1ccc(-c2ccccc2)cc1`: the figures for the inhibition in test [1], in test [2] and in test [3] were 5.96%, 4.21% and 5.24%, respectively.
For `O=C(NCCCCN1CCN(c2cccc3c2OCCO3)CC1)c1ccc(NC(=O)c2cc(Cl)cc(Cl)c2)cc1`, in that order: 2.62%, 2.75% and 3.56%.
On the same counts, the results for `CCCN(CCCCCCNCCc1ccc(Cl)cc1)CCc1ccc(O)c(O)c1` are -4.9%, -1.72% and -4.57%.
On the same counts, the results for `C=C[C@]1(C)C[C@@H](OC(=O)NC(=O)C2CCN(C(=O)CSc3ccccc3)CC2)[C@]2(C)[C@H](C)CC[C@]3(CCC(=O)[C@H]32)[C@@H](C)[C@@H]1O` are 10.2%, 11.6% and 5.56%.
In the case of `COc1cc2nc(-c3ccccc3)nc(N3CCN(CC(=O)N4CCCC4)CC3)c2cc1OC`, the inhibition in test [1] came out at 3.46%; in test [2], 1.22%; in test [3], 4.86%.
Consider `O=C(Nc1ccc(N2CCCN(Cc3cccc(F)c3)CC2)cc1)c1cccs1`, for which the inhibition is -0.38% in test [1], -0.87% in test [2] and -3.03% in test [3].
For `CC(O)C1CCCCN1C(=O)c1ccc(-c2ccc(-c3nc4cc(F)ccc4[nH]3)cc2)cc1` (stereo unspecified), in that order: 3.95%, 3.23% and 3.6%.
On the same counts, the results for `CCN(C(=O)CSc1cc(C)c2cc(C)cc(C)c2n1)C1CCS(=O)(=O)C1` (stereo unspecified) are 0.63%, 0.78% and -0.42%.
For `Cc1c(Cl)cccc1S(=O)(=O)Nc1ccc(CCN2CCC(N)CC2)cc1`, in that order: -2.63%, -0.88% and -2.13%.
For `CCOc1ccccc1NC(=O)Nc1ccc2c(c1)CCN(C1CCC1)CC2`, the results for the inhibition in test [1], in test [2] and in test [3] were 9.64%, 6.1% and 10.2%, respectively.
On the same counts, the results for `CCN(CC)CCN(Cc1ccc(-c2ccc(C(F)(F)F)cc2)cc1)C(=O)Cn1c(CCC2CCCCC2)nc(=O)c2ccccc21` are 0.48%, 1.35% and 0.43%.
For `COc1ccc(CNCc2ccc(-c3ccc(-c4nc5cc(C(F)(F)F)ccc5[nH]4)cc3)cc2)cc1`, in that order: 3.97%, 1.19% and 3.06%.
For the compound `CC(=O)Nc1ccc(OCCCCN(Cc2ccccc2C(F)(F)F)c2ccc(C(F)(F)F)c(C#N)c2)c(Cl)c1`, the values for the inhibition in test [1], in test [2] and in test [3] were 0.27%, 3.28% and 0.64%, respectively.
For `COc1ccc2nc(C)cc(Nc3ccc(Oc4ccc(Br)c5ccccc45)c(Cl)c3)c2c1`, in that order: 9.47%, 8.7% and 3.21%.
Consider `C[C@@H](CC1CCCCC1)OC(=O)N(C)[C@H]1CCN(C#N)C1`, for which the inhibition in test [1] was 14%; in test [2], 8.54%; in test [3] it was 8.86%.
For `O=C(Nc1cccc(-c2cccc(-c3nc4cc(C(F)(F)F)ccc4[nH]3)c2)c1)c1csnn1`, in that order: 12.8%, 9.97% and 9.43%.
On to `CN1CCC(COc2ccc(CN3CCC(NC(=O)c4cccc(Cl)c4)CC3)cc2)CC1`, for which the inhibition in test [1] was 2.48%; in test [2], 3.13%; in test [3], 0.42%.
On the same counts, the results for `CC(C)(C)C1CCc2nc(N)nc(N)c2C1` (stereo unspecified) are 44.3%, 55.5% and 46.5%.
Regarding `COc1cc(CCN(C)Cc2ccc(OC)c(OC)c2)ccc1NC(=O)c1cccc2c(O)c3cccc(F)c3nc12`, the inhibition in test [1] is 3.49%; in test [2], 1.84%; in test [3], 3.27%.
Consider `CCOc1cc(NC(=O)Nc2ccnc3ccccc23)cc(OC)c1`, for which the results for the inhibition in test [1], in test [2] and in test [3] were 12.6%, 10.5% and 7.94%, respectively.
Turning to `C=CCc1cccc(CN2CCC(c3cc(O)nc(-c4ccccn4)n3)CC2)c1O`, the inhibition came out at 8.38% in test [1], 10.4% in test [2] and 0.24% in test [3].
On the same counts, the results for `Cc1cc(NCC(C)C)c2[nH]nc(-c3ccccc3)c2n1` are 2.41%, 3.39% and 1.69%.
For `C=CCC(CC=C)N1C(=O)C(c2ccccc2)(c2ccccc2)N=C1N`, in that order: 0.75%, -0.83% and 0.62%.
For `Cc1cc(NCCc2ccc(O)cc2)nc(NCC(c2ccccc2)c2ccccc2)n1`, in that order: 12.9%, 8.92% and 5.19%.
Consider `Cc1cccc2nc(-c3cccc(-c4ccc(NC(=O)COc5ccccc5C(N)=O)cc4)c3)[nH]c12`, for which the inhibition worked out at 4.4% in test [1], 4.11% in test [2] and 5.02% in test [3].
